TDP1 cell noCPT: qHTS for Inhibitors of human tyrosyl-DNA phosphodiesterase 1 (TDP1): qHTS in cells in absence of CPT; DT40 Tdp1-/- hTDP1 cells, no CPT, ATP luminescence, 48 h; Potency, µM (series often up to 46.2 µM), without a hit: at the highest dose activity change, negative = growth inhibition, hits mostly inhibitors; AID 686978, 2013; actives 15% (n = 420,000); note: potency is the fitted concentration of half-maximal effect; nearly all actives have a fitted effect of over 55% in size
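Stably hTDP1-transfected Tdp1-null chicken DT40 cells were treated with library compounds minus camptothecin and grown for at least 48 hr at 37 °C, after which cellular ATP was quantified by luminescence.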
IL1B secr inh: blocks inflammasome-driven IL-1 beta release; actives 4.7% (n = 360,000); THP-1 LPS/ATP IL-1B secretion, AlphaLISA, 16 h; active compounds read low; activity change, % at 57.5 µM; in the data active = activity change below about -50%; inconclusive = mostly about -30% to -49%
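Secreted IL-1B measured by AlphaLISA bead assay after 16 h compound exposure of THP-1 cells; compounds (final up to 57.5 uM) added 1 h before LPS (250 ng/mL) and ATP (1.25 mM) stimulation; lower signal means less secretion.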
TDP1 inh: TDP1 (human) enzyme inhibition; recombinant TDP1, AlphaScreen DNA substrate cleavage; Potency, µM (highest dose often 130 µM), for the others: at the highest dose activity change, negative = inhibition, actives largely listed as inhibitors; Q9NUW8; actives 0.28% (n = 350,000); note: potency is the fitted concentration of half-maximal effect; nearly all actives have a fitted effect of over 40% in size
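Recombinant E. coli-expressed Tdp1 (1 nM) preincubated with compound 15 min at RT, then 5'-biotin/3'-phosphotyrosine-FITC DNA substrate (15 nM) added for 5 min. AlphaScreen beads (10 ug/ml) added, 10 min RT; tyrosine-FITC cleavage read as signal loss.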
TDP1 cell CPT: growth inhibition of DT40 Tdp1-/-;hTDP1 cells with camptothecin (screen for TDP1 inhibitors). actives 12% (n = 420,000). Potency, µM (top dose mostly 46.2 µM), for inactives: at the top dose activity change, negative = growth inhibition, most hits filed as inhibitors. chicken DT40 Tdp1-/-;hTDP1 cells + 20 nM CPT, ATP luminescence, 48 h. AID 686979; note: potency is the fitted concentration of half-maximal effect; nearly all actives have a fitted effect of over 55% in size
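Chicken DT40 Tdp1-/- cells complemented with human TDP1, 400 cells/well, exposed to compounds plus 20 nM camptothecin for at least 48 h at 37 C; viability read as ATP content by CellTiter-Glo luminescence.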
Six1-Eya2 inh: inhibitors of human Six1/Eya2 interaction; AlphaScreen GST-Six1/His-Eya2 binding, biochemical; active compounds read low; activity change, % (concentration not given with the values); actives 0.56% (n = 360,000); AID 651725; in the data active = activity change below about -65%; inconclusive = mostly about -30% to -63%
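Six1/Eya2 binding was read as AlphaScreen signal after compounds were pinned into GST-Six1 plus His-tagged Eya2 (5X stock 250/500 nM) in pH 8.0 Tris/NaCl/TCEP buffer, beads added, then incubated 1 h, 37 C, dark.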
CtBP-E1A blk: CtBP/E1A binding inhibition; activity change, % (no concentration beside the values); AID 651724; AlphaScreen GST-E1A/His-CtBP binding, 1536-well; active compounds read low; actives 0.49% (n = 340,000); in the data active = activity change below about -65%; inconclusive = mostly about -30% to -63%
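Protein mix (5X: 125 nM each GST-E1A, His-CtBP) was incubated with pinned compound 2 h at 37 deg C in dark, in 50 mM Tris pH 8.0 buffer with 300 mM NaCl. Glutathione donor and nickel acceptor beads followed; AlphaScreen signal read after 1 h.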
* = called active by the depositor; ? = inconclusive; / = no result shown; [ ] = another dose, or the depositor's remark. This is a sample that favours compounds with a hit; in the whole collection about 18% have one here. Unless noted, calls come from the whole dose curve; as a rule, active = well fitted curve in the direction sought with a large enough effect; inconclusive = small, poorly fitted or top-dose-only effect, or another doubt; inactive = no such curve, though single readings can be large; an effect the other way counts as inactive or inconclusive. % is set by controls: 0 for no effect and ±100 for the full control effect.

SMILES	TDP1 cell noCPT	IL1B secr inh	TDP1 inh	TDP1 cell CPT	Six1-Eya2 inh	CtBP-E1A blk
COc1cc(-c2noc(-c3cc(C)[nH]n3)n2)cc(OC)c1OC	?	/	0%	-20%	/	/
CC(C)CNC(=O)C1(C)CCCN1C(=O)c1cccnc1 (centres undefined)	-25%	26	/	-13%	3	6
CCOC(=O)CSC1=C(C#N)C(c2ccccc2OC)CC(=O)N1 (centres undefined)	16µM*	41	-4%	16µM*	-3	-2
O=C1CC(N2CCN(C(c3ccccc3)c3ccccc3)CC2)C(=O)N1Cc1ccc(N2CCCC2=O)cc1 (centres undefined)	9%	4	2%	-4%	4	7
COc1ccccc1NC(=O)CN1C(=O)CC(c2ccc(C)c(C)c2)=Nc2ccccc21	23µM*	/	11%	23µM*	/	/
Cc1cccc(NC(=O)CS(=O)(=O)c2cn(CC(=O)N3CCOCC3)c3ccccc23)c1	2.3µM*	-18	0%	0.52µM*	9	-6
O=C(CCC1N=C2c3ccccc3N=C(SCc3ccccc3Cl)N2C1=O)NCc1ccco1 (centres undefined)	18µM*	?	6%	?	-10	-25
CCOC(=O)c1c(NC(N)=O)sc(C)c1C	-11%	-1	3%	-24%	-1	2
COc1ccc(C(=O)NC2CC3CCCC(C2)N3Cc2ccccc2)c(OC)c1 (centres undefined)	-14%	50	0%	-27%	-2	0
Cc1cccc(NC(=O)c2c(Br)sc3c2CCCC3)c1	23µM*	/	-6%[12.3 µM]	?	/	/
CC(C)C[C@H]1CNC(=S)N1C[C@H]1CCCN1C[C@H](Cc1ccc(O)cc1)N1C[C@H](Cc2ccc(O)cc2)N(CC2CCCCCC2)C1=S	6.5µM*	?	/	4.6µM*	-16	-8
CC(=O)Nc1ccc(Nc2nc3ccc(C)cc3n3nnnc23)cc1	6.5µM*	/	8%	6.5µM*	/	/
CCn1c(/C=C2\C(=O)Nc3ccccc32)nc2ccccc2c1=O	16µM*	?	3%	?	2	-3
COc1ccc(C(=O)N2CCN(c3cccc(Cl)c3)CC2)cc1	16µM*	-59*	1%	?	-5	6
CC(C)c1nnc(NC(=O)c2nc(S(=O)(=O)Cc3ccccc3)ncc2Cl)s1	9.2µM*	-103*	5%	5.8µM*	-17	1
COC(=O)[C@]12CCCCC=C1N(CCC1=CCCCC1)C(=O)[C@H](CC(=O)N1CCN(C(=O)c3ccco3)CC1)C2	26µM*	-15	/	?	-2	0
CCc1ccc(NC(=O)c2ccc(F)c(S(=O)(=O)N(C)C3CCCCC3)c2)cc1	21µM*	/	5%	?	/	/
O=C(NC1CCN(Cc2ccccc2)CC1)C1COc2ccccc2O1 (centres undefined)	-5%	-6	1%	-15%	4	9
CC1=CC(C)(C)N(C(=O)CN2C(=O)CCC2=O)c2ccccc21	-3%	-2	0%	-7%	2	8
CCCCN(c1ccccc1)c1ncnc2c1cnn2-c1ccc(Cl)cc1	18µM*	/	2%	16µM*	/	/
Cc1cccc(C(=O)N2CCc3cc(-c4nc(NC(=O)CN5CCCC5)sc4C)ccc32)c1	?	-10	/	?	-22	-29
COc1ccc(-c2cn(-c3ccc(C)cc3)c(=O)n2CC(=O)Nc2cccc(F)c2)cc1	-14%	-29	8%	-5%	0	6
COc1ccc(-c2cc(C)no2)cc1S(=O)(=O)N1CCOc2ccc(Cl)cc21	?	31	1%	?	1	2

Screening data from PubChem BioAssay.
